# This excerpt belongs to a sample that is enriched for hits.
# IMPase Li inh: qHTS Assay for Identifying the Cell-Membrane Permeable IMPase Inhibitors: Potentiation with Lithium; CHO-M1 cells, IP1 TR-FRET (IP-One), carbachol + lithium; 210,000 compounds, 0.35% hits; Potency, µM (top dose mostly 59.4 µM), for inactives: at the highest dose activity, negative = IMPase inhibition, actives largely listed as inhibitors;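 note: IP1 builds up when IMPase is blocked and the TR-FRET signal falls; potency is the fitted concentration of half-maximal effect; plate controls were basal vehicle for no effect and high inhibitor control for full effect; nearly all actives have a fitted effect of over 50% in size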
#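 Test compounds were applied to CHO-M1 cells previously cultured for 16–30 h at 2000 per well. A small lithium amount accompanied them; after 30 min at 37C, IP1 was quantified by TR-FRET.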
# IMPase cell inh: qHTS Assay for Identifying the Cell-Membrane Permeable IMPase Inhibitors | inhibition (IP1 accumulation), % at 46.1 µM | CHO-M1 cells, IP1 accumulation, HTRF TR-FRET ratio | 120,000 tested, under 10 active | Inositol monophosphatase 1 (Rattus norvegicus), P97697; active = well fitted curve in the direction sought with a large enough effect in the signal ratio, not every such curve was filed as active; inconclusive = small, poorly fitted or top-dose-only effect, or a change in a side signal; inactive = no such curve, though single readings can be large or run the other way; the % refers to the signal ratio;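 note: cells stimulated with carbachol in lithium chloride buffer; plate controls were DMSO basal wells for no effect and reference inhibitor wells for full effect; higher means more IMPase inhibition seen as more IP1 and lower FRET ratio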
# Target sequence (P97697 whole entry, looked up): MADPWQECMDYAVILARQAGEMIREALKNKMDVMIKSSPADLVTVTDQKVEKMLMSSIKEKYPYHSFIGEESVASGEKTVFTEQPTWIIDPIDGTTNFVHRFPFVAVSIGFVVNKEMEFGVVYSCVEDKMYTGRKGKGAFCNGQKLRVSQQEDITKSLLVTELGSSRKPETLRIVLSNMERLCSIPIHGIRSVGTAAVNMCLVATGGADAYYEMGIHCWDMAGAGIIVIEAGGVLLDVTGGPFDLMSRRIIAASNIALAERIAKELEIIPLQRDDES
#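 In this qHTS, compounds (final up to 46 uM) act on CHO-M1 cells that are then activated through the M1 receptor with carbachol, in pH 7.4 buffer containing 50 mM LiCl, for 30 min. IP1 accumulation is quantified by the IP-One immunoassay.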
# PNC inhibitor: High Content Assay for Compounds that inhibit the Assembly of the Perinucleolar Compartment; PC3M PTB-GFP, PNC prevalence imaging, 16 h; hits give low values; activity change (PNC), negative = inhibition, % at 10 µM; 140,000 compounds, 3.1% hits;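 active = readout at or below -70, meaning at least 70% loss of cells showing the perinucleolar compartment, a nuclear body marking cancer cells; inconclusive = readout between -30 and a set limit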;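 note: plate controls were DMSO wells for no effect and camptothecin positive control wells for full effect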
#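 PC3M cells stably expressing PTB-GFP, 750–1000 cells/well, treated 16 h at 37 °C with compound (23 nl of library stock), in duplicate. After paraformaldehyde fixation and Hoechst stain, imaged at 20x; PNC prevalence scored by image analysis.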
# 12-hLO inh: qHTS Assay for Inhibitors of 12-hLO (12-human lipoxygenase); Polyunsaturated fatty acid lipoxygenase ALOX12 (Homo sapiens), P18054; purified 12-hLO, xylenol orange hydroperoxide absorbance; Potency, µM (top dose mostly 57.1 µM), for inactives: at the highest dose activity change, negative = inhibition, hits mostly inhibitors; 150,000 compounds, 0.12% hits; note: potency is the fitted concentration of half-maximal effect; nearly all actives have a fitted effect of over 55% in size
#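 Lipoxygenase turnover measured by absorbance at 573 and 405 nm after Fe-XO development. Human 12hLO 150 nM, arachidonate 40 uM, pH 7.0 Hepes buffer with detergent; 15 min compound preincubation, 30 min reaction.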
# Active calls of the source: *; u = inconclusive; x = not tested or not shown; [ ] = remark or other dose. Unless noted, calls come from the whole dose curve; as a rule, active = well fitted curve in the direction sought with a large enough effect; inconclusive = small, poorly fitted or top-dose-only effect, or another doubt; inactive = no such curve, though single readings can be large; an effect the other way counts as inactive or inconclusive. Unless noted, % is set by controls: 0 for no effect and ±100 for the full control effect.
SMILES,IMPase Li inh,IMPase cell inh,PNC inhibitor,12-hLO inh
Cc1ccc(-c2nn(CC(=O)Nc3ccc4c(c3)nc3n4CCOC3)c(=O)c3ccccc23)cc1,10µM*,-1,25,-4%
COC/C=C/C1=CC2=CC(=O)C(C)(OC(=O)c3cnc4ccccc4n3)C(=O)C2=CN1Cc1ccc2c(c1)OCO2 (stereo unspecified),2%,x,x,-6%[11.4 µM]
O=C(C1=C(O)C(=O)N(Cc2ccccc2)C1c1ccncc1)c1ccco1 (stereo unspecified),-23%,-22,34,-1%
c1ccc(Nc2nc(N3CCNCC3)nc(N3CCOCC3)n2)cc1,3%,u,-100*,3%
CCN(C(=O)CN(C)Cc1cccc(Cl)c1Cl)c1c(N)n(Cc2ccccc2)c(=O)[nH]c1=O,5%,2,-98*,-2%
COC(=O)N/N=C/c1cc(Cl)c(OCc2ccc(F)cc2)c(OC)c1,8%,x,-87*,-1%
CCOC(=O)Cc1nnc(NC(=O)CSc2nnc3c4ccccc4n(C(C)C)c3n2)s1,u,u,-17,-2%
CCCOc1ccc(N2C(=O)CC(N(O)c3ccccc3)C2=O)cc1 (stereo unspecified),-11%[38.3 µM],6,-89*,-26%
Cc1nn(C)c(C(=O)NNC(=S)NCC(C)C)c1Cl,-8%,x,-114*,0%
Cc1ccccc1Nc1oc(-c2ccccc2)nc1-c1ccccc1F,12%,x,x,1%
CCN(CC)S(=O)(=O)c1ccc(NC(=O)CSc2nnc(-c3ccc(F)cc3)o2)cc1,23%[38.3 µM],-3,-107*,-27%
Clc1ccc2[nH]c3c(NCCCN4CCOCC4)ncnc3c2c1,3%[38.3 µM],2,-24,-5%
CCOC(=O)CC1C(=O)NCCN1S(=O)(=O)c1ccc(Cl)cc1 (stereo unspecified),-2%[38.3 µM],0,44,-4%
COc1cc(/C=N/NC(=O)c2ccc(CSc3nc4ccccc4[nH]3)cc2)cc(OC)c1OC,4%,x,-85*,0%
CN(C)C(=O)c1ccc(NC(=O)c2cncc(Br)c2)cc1,4%,3,-100*,-4%
O=C(OCC#CCSc1nc2ccccc2o1)c1ccco1,26%[38.3 µM],-13,-83*,-4%
CNC(=S)Nc1cc(C(=O)N2CCCC2)ccc1N1CCCC1,21%,x,x,x
COc1cc([C@@H]2Oc3cc([C@H]4Oc5cc(O)cc(O)c5C(=O)[C@H]4O)ccc3O[C@H]2CO)ccc1O,18%,11,x,u
O=C(Nc1ccon1)c1sc2cc(F)ccc2c1Cl,-5%,-17,-100*,2%
COc1cccc(N2C(=O)CC(Nc3ccc(N4CCOCC4)cc3)C2=O)c1 (stereo unspecified),22%[38.3 µM],2,-6,u
O=c1[nH]c(SCc2c(Cl)c(Cl)c(Cl)c(Cl)c2Cl)nc(=S)[nH]1,9%,x,x,-16%[11.4 µM]
CC(C)(C)NC(=O)c1cc([N+](=O)[O-])ccc1N1CCCCC1,8%,2,11,-1%
Cc1c(C(=O)N2CCOCC2)[nH]c2c1C(=O)CC(c1ccccc1Cl)C2 (stereo unspecified),29%[38.3 µM],7,-84*,-4%
CC(=O)c1cccc(NC(=O)CSc2ccc(-c3ccc4c(c3)OCO4)nn2)c1,9%,x,25,-3%
C=CCOc1ccc(CN(C)CC(=O)N(CC(C)C)c2c(N)n(CC(C)C)c(=O)[nH]c2=O)cc1,6%[38.3 µM],2[1.84 µM],-101*,2%
SMILES,IMPase Li inh,IMPase cell inh,PNC inhibitor,12-hLO inh
CS(=O)(=O)N1CCN(c2nc3ccccc3s2)CC1,-1%[38.3 µM],3,-13,0%
CCCCN1C(=O)c2ccc(C(=O)NC3=NCCS3)cc2C1=O,30%[38.3 µM],5,-29,0%
O=C(CSc1cccc2cccc(Cl)c12)OCC(=O)N1CCN(C(=O)c2ccco2)CC1,10µM*,-27,-8,-4%
COc1ccc(C(=O)N/N=C/c2cc3ccccc3[nH]c2=S)cc1,25%[38.3 µM],0,-27,18µM*
COc1cc(C(=O)N2CCN(c3cc(Cl)ccc3Cl)CC2)cc(OC)c1OC,20%,5,-88*,5%
CN(CC(=O)O)Cc1c[nH]c2ccccc12,-6%,x,x,7%[11.4 µM]
CCOC(=O)c1c(-c2cccs2)csc1NC(=O)CCCC(=O)O,10µM*,u,98,2%
CCN1CCCC(NC(=O)c2cc([N+](=O)[O-])ccc2OC)C1 (stereo unspecified),4%,x,-21,2%
Cc1nc2c(=O)n(C)c(=O)n(C)c2nc1Cl,-9%,x,0,-3%
Cc1sc2nc(SC3CCOC3=O)n(Cc3ccccc3)c(=O)c2c1C (stereo unspecified),13%,x,x,x

# Screens from PubChem.
